AID923 = qHTS Assay for Allosteric/Competitive Inhibitors of Caspase-1: Spectroscopic Profiling in AFC Spectral Region; compound fluorescence, AFC spectral region (405/520 nm); Potency, µM (titrated, usually from 57.5 µM), for the others: at the highest dose fluorescence increase, usual class: activators; 75,000 tested, 1.1% active; AID 923, 2007; note: potency is the fitted concentration of half-maximal effect; 0% is about no effect
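Compound autofluorescence profiled at 405 nm ex/520 nm em during kinetic caspase 1 run (50 nM enzyme, 5 uM Ac-WEHD-AFC, HEPES pH 7.5, 10 mM DTT). Titration up to 57 uM; baseline from regression intercept, normalized to AFC standard curve.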
A350 autofl = A350 region autofluorescence; 59,000 tested, 11% active; Compound autofluorescence, 340/450 nm, Alexa 350 dye-equivalents; stronger effect = higher value; max dye-equivalent concentration, M; AID 590; in the data active = max dye-equivalent concentration above about 10 nM; inconclusive = mostly about 1.1 nM to 9.6 nM
4-MU autofl = 4-MU region autofluorescence; compound autofluorescence, 340/450 nm, 4-MU equivalents; stronger effect = higher value; max dye-equivalent concentration, M; 59,000 tested, 11% active; in the data active = max dye-equivalent concentration above about 10 nM; inconclusive = mostly about 1.1 nM to 9.6 nM
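Compounds in 100 mM Tris, pH 8.0, incubated 15 min at room temperature, then fluorescence read at 340 nm excitation/450 nm emission. Signal converted to 4-MU dye-equivalent concentration using an on-plate six-point 4-MU standard curve.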
CRE Fsk mod = modulators of forskolin-stimulated CRE signaling in CHO cells; CHO CRE-bla reporter (cAMP response element driving beta-lactamase), forskolin EC10, beta-lactamase ratio; Potency, µM (highest dose often 38.2 µM), inactives show top-dose activity change, negative = inhibition, usual class: activators; 71,000 tested, 2.5% active; active = well fitted activation curve with a large enough effect in the signal ratio, with a control signal flat, not every such curve was filed as active; inconclusive = small, poorly fitted or top-dose-only effect, or effect the other way, or a change in a side signal; the % refers to the signal ratio; note: potency is the fitted concentration of half-maximal effect; % of control where 0% means no effect
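Reporter-gene assay: CHO cells with beta-lactamase behind cAMP responsive elements, co-treated with compound and EC10 NKH 477 for 3 hours at 37 degrees Celsius. Activity came from the 460/530 nm CCF4 emission ratio.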
HADH2 inhib = blocks human hydroxyacyl-CoA dehydrogenase type II. Q99714. recombinant HADH2, NADH fluorescence, beta-hydroxybutyryl-CoA. Potency, µM (titrated, usually from 57.1 µM), for the others: at the highest dose activity change, negative = inhibition, usual class: inhibitors. 73,000 tested, 3.4% active. AID 886; note: potency is the fitted concentration of half-maximal effect; % is set by controls: 0 for no effect and ±100 for the full control effect; nearly all actives have a fitted effect of over 60% in size
Target sequence (Q99714 whole entry, looked up, one chain of several): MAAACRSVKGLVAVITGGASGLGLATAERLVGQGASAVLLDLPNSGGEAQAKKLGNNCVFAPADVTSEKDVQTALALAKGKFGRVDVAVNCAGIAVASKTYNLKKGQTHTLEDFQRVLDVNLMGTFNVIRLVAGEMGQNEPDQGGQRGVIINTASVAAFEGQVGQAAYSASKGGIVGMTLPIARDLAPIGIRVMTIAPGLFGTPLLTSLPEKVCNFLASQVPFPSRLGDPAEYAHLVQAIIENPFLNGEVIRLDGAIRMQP
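NADH fluorescence (ex 360/em 450 nm) read every 30 s for 4 min; activity taken as last-minus-first time point difference. Enzyme 20 nM, NAD+ 1 mM, beta-hydroxybutyryl-CoA 90 uM, pH 9.0 Tris buffer.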
HSD17B inhib = HSD17B dehydrogenase inhibition | Q99714 | recombinant HSD17B10, NADH fluorescence kinetic | Potency, µM (doses to about 57.1 µM), for the others: at the highest dose activity change, negative = inhibition, hits mostly inhibitors | 75,000 tested, 7.6% active | AID 893;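 note: the protocol describes HADH2 (HSD17B10) and not the HSD17B4 of the title; potency is the fitted concentration of half-maximal effect; % is set by controls: 0 for no effect and ±100 for the full control effect; nearly all actives have a fitted effect of over 70% in size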
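Activity followed as NADH fluorescence increase (ex 360, em 450 nm) every 30 seconds for 4 min, using final 90 uM beta-hydroxybutyryl CoA and 1 mM NAD+. Recombinant His-tagged enzyme, 20 nM, pH 9.0 Tris buffer, 15 min compound preincubation.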
Numbers without * were called inactive; i = inactive; ? = inconclusive; / = no result given; ! = not confirmed by another sample; [ ] = another dose, or the depositor's remark. In the library only some 14% were active in any assay of this set; here they are far more common. Unless noted, calls come from the whole dose curve; as a rule, active = well fitted curve in the direction sought with a large enough effect; inconclusive = small, poorly fitted or top-dose-only effect, or another doubt; inactive = no such curve, though single readings can be large; an effect the other way counts as inactive or inconclusive.

SMILES	AID923	A350 autofl	4-MU autofl	CRE Fsk mod	HADH2 inhib	HSD17B inhib
CCOC(=O)c1cc2c(N)c(C(=O)c3cc(C#N)c(SC)nc3C)sc2nc1C	6%	1.5e-08M*	?	?	52%	16%
Cc1c(C)c2cc(Cl)c(OCc3nn[nH]n3)cc2oc1=O	7%	4.5e-07M*	3.4e-07M*	10%	25µM*	32µM*
CCOC(=O)c1sc(N)c(C(=O)Nc2ccc(C)cc2C)c1C	4%	/	/	/	0.1µM*	32µM*
O=C(Nc1ccccc1)C1CC=CCC1C(=O)OCC1CCCO1 (stereo not given)	2%	/	/	-5%	3%	7%
Cc1nc(NCCc2cnc[nH]2)c2oc3ccccc3c2n1	1%	i	i	11%	4%	-3%
COC(C)=O	0%	/	/	1%	2%	0%
CCOC(=O)c1c(NC(=O)CSc2nc3cccnc3n2C)sc(C(C)=O)c1C	0%	i	i	?	3%	-4%
CN1CCN(C(=O)c2ccccc2NC(=O)Cc2ccccc2)CC1	0%	/	/	2%	5%	5%
Cn1ncc2c(NCCc3ccccc3)nc(Cl)nc21	-2%[11.5 µM]	i	i	?	6%[11.4 µM]	10%[11.4 µM]
O=C1C=C(N2CCN(c3ccccn3)CC2)C(=O)c2c(O)ccc(O)c21	-1%[11.5 µM]	i	i	3.2µM*	-19%[11.4 µM]	-6%[11.4 µM]
CCCCn1c(Cc2ccccc2)n[nH]c1=S	2%	i	i	-5%	-26%	-18%
C=C(C)C(O)/C=C/c1ccc(C)cc1 (stereo not given)	0%[11.5 µM]	/	/	/	11%[11.4 µM]	8%[11.4 µM]
CC1=NN(c2ccc(S(=O)(=O)O)cc2)C(=O)/C1=C\c1ccc(Cl)cc1	-2%[11.5 µM]	i	i	13%[7.6 µM]	-13%[11.4 µM]	?
CCOc1ccccc1N(C(=O)c1snc(C(N)=O)c1N)C(C(=O)NCCC(C)C)c1ccco1 (stereo not given)	13%	1.7e-07M*	2e-07M*	-5%	9%	32µM*
CCCn1c(-c2ccc(F)cc2)nc2c(NCCCN(C)C)nc(C)nc21	1%	/	/	9%	?	25µM*
Cc1ccc(-c2nc3cccnc3o2)cc1NC(=O)COc1ccc(Cl)cc1C	-2%	/	/	11%	4%	32µM*
CC(=O)N1CC=CC1(CC(C)C)C(=O)O (stereo not given)	-4%	/	/	0%	5%	0%
Cc1ccc2cc3cc(C(=O)N4CCN(C(=O)c5ccco5)CC4)sc3nc2c1	1%	1.3e-08M*	1.1e-08M*	?	-6%	32µM*
CCC(C)(C)n1nnnc1C(c1ccc2ncccc2c1)N1CCN2CCCC2C1 (stereo not given)	5%	i	i	?	-15%	18%
Cc1nc(N2CCN(S(=O)(=O)c3cccc4nonc34)CC2)c2c3c(sc2n1)CCCC3	0%	2.9e-08M*	2.6e-08M*	-2%	13%	3%
COc1ccc2c(c1)CCc1c-2n[nH]c1C(=O)O	-1%	i	i	19%	?	32µM*
CCn1cc(C(=O)O)c(=O)c2cc(F)c(N3CCNC(C)C3)c(F)c21 (stereo not given)	2%	/	/	/	/	?
N[C@@H](C(=O)O)c1ccc(C(=O)O)c(O)c1	0%	/	/	?	?	32µM*
CCC(=O)N(Cc1ccc2c(c1)OCO2)Cc1cc2cc(OC)ccc2[nH]c1=O	0%	1.3e-07M*	8.9e-08M*	22%	0%	32µM*
CN1/C(=C\P(=O)(N(C)C)N(C)C)C(C)(C)c2ccccc21	0%	i	i	?	-6%	-5%
SMILES	AID923	A350 autofl	4-MU autofl	CRE Fsk mod	HADH2 inhib	HSD17B inhib
N=c1c2c(-c3ccccc3)c(-c3ccccc3)oc2ncn1CCN1CCOCC1	2%	?	?	?	9%	?
COc1ccc(OCC(=O)N2CCN(C(=O)c3cccc4ccccc34)CC2)cc1	/	i	i	/	/	/
CCOc1ccc(OCc2ccc(C(=O)NCc3ccncc3)o2)cc1	-1%	?	i	0%	2%	-2%
CC(=O)Nc1ccc(Nc2nc(C)nc3c2oc2ccccc23)cc1	3%	8.8e-07M*	5.8e-07M*	?	32µM*	?
COc1cc2cc(CN(CCCO)S(=O)(=O)c3ccccc3)c(=O)[nH]c2cc1OC	2%	3.5e-07M*	4.4e-07M*	6%	57%	32µM*
CC(=O)Oc1ccc(N2C(=O)C3C(C2=O)C2(C)C=CC3(C)O2)cc1 (stereo not given)	0%	/	/	?	0.2µM*	?
Cn1c(=O)[nH]c(=O)c2c1nc(Br)n2CCOc1ccccc1	0%	?	i	3.2µM*	7%	-1%
COc1cc2[nH]c(=O)n(Cc3ccc(C(=O)NCC4CCCO4)cc3)c(=O)c2cc1OC (stereo not given)	0%	i	i	0%	?	32µM*
CCCOc1cccc(-c2nnc(N)s2)c1	/	i	i	/	/	/
CN(C)Cc1ccccc1-c1cncnc1NC1CC1	-1%	i	i	-3%	2%	-4%
Cc1sc(NC(=O)CN2CCN(c3ccccn3)CC2)c(C#N)c1C	0%	?	i	-10%	-7%	-5%
CCCCCC(=O)N(CN1C(=O)CCC1=O)c1ccccc1	1%	1e-08M*	?	8%	25%	3%
CC(C)OCC(O)CN (stereo not given)	0%	?	1.7e-08M*	25%	-5%	0%
CCOC(=O)c1nnn(-c2nonc2N)c1-c1cccs1	-2%	i	i	-8%	-3%	13%
C=CCn1cnc2c(c1=O)c1nc3ccccc3nc1n2Cc1ccccc1	0%	2e-07M*	2.2e-07M*	-3%	21%	?
CCc1cc2c(NCCC(=O)O)ncnc2s1	0%	?	?	0%	3%	1%
OCC1OC(C#Cc2ccccc2)C=CC1O (stereo not given)	5%[11.5 µM]	/	/	/	10%[11.4 µM]	1%[11.4 µM]
COC(=O)c1ccc(CSc2ccc3nnc(-c4cccnc4)n3n2)o1	2%	/	/	?	-11%	10%
Cn1c(=O)cc(SCC(=O)NCC2CCCO2)c2ccccc21 (stereo not given)	2%	?	i	22%	-23%	20µM*
Cc1c(C(N)=O)sc(N)c1C(=O)OC(C)C	2%	/	/	24%	?	-21%

Screening data as filed in PubChem BioAssay.
